# Measurements reported in PubChem BioAssay AID1251 (SRMLSC, 2008).
# Among all 200,000 compounds or so, about 720 (0.36%) were called active. No stated cut-off is given here; in the data, active means inhibition above about 30%; inactive means the rest, inconclusive results apart. The full list was thinned out, with actives kept by preference.
# Experiment: inhibitors of arbovirus infection in cells – cell-based, full library, 10K replicate subset, primary screen (AID 1251)
# [1] = arbovirus infection cell-based antiviral screen, at 10 µM, stronger effect = higher value
# [2] = arbovirus infection cell-based antiviral screen; at 10 µM; stronger effect = higher value
# [3] = arbovirus infection cell-based antiviral screen; measured here: 10K subset replicate screen; at 10 µM; stronger effect = higher value
smiles,measurement,setting,value
O=C(O)c1ccc2c(c1)C(=O)N(NC(=O)c1ccc(O)cc1)C2=O,inhibition,[1],-2.03% (inactive)
O=C(C1CC1)N1CCN=C1SCc1ccc(Cl)cc1,inhibition,[1],55.7% (active)
O=C(c1ccco1)N1CCN=C1SCc1cccc(Cl)c1,inhibition,[2],5.96% (inactive)
same,inhibition,[3],0.055%
CCC(=O)N1CCN=C1SCc1ccc(F)cc1,inhibition,[1],-3.24% (inactive)
C/C(=N\NC(=O)CCn1nc(C)cc1C)C(C)(C)C,inhibition,[1],-5.42% (inactive)
CCCN(C(=O)CSc1nnnn1C)c1c(N)n(Cc2ccccc2)c(=O)[nH]c1=O,inhibition,[1],21.9% (inactive)
Brc1ccc(C2=CC(c3ccco3)n3ncnc3N2)cc1 (stereo not given),inhibition,[1],12.4% (inactive)
COc1ccc(C2C=C(c3ccc(Br)cc3)Nc3nc(NS(C)(=O)=O)nn32)cc1 (stereo not given),inhibition,[1],61.9% (active)
COc1ccc(C2=CC(c3cccc(OC)c3)n3nnnc3N2)cc1 (stereo not given),inhibition,[1],11.1% (inactive)
CC1(C)CC(=O)CC2(C1)NCC(c1ccccc1Cl)c1c2[nH]c2ccccc12 (stereo not given),inhibition,[1],-27.8% (inactive)
COc1cccc(NC(=O)Nc2nnc(N3CCCCC3C)s2)c1 (stereo not given),inhibition,[2],37.5% (active)
same,inhibition,[3],24.8%
COc1cccc(Nc2nnc(SCC(=O)N3CC(C)OC(C)C3)s2)c1 (stereo not given),inhibition,[1],2.66% (inactive)
CCOC(=O)c1csc(NC(=O)Nc2cccc(OC)c2)n1,inhibition,[1],6.16% (inactive)
NC(N)=Nc1nc2ccc(Br)cc2c(=O)[nH]1,inhibition,[1],-2.82% (inactive)
CCOc1ccc(C(=O)Nc2cccc(SC)c2)cc1,inhibition,[1],4.43% (inactive)
Cc1ccc(C2=C/C(=C\c3cccnc3)C(=O)O2)cc1,inhibition,[1],-1.53% (inactive)
O=C(Nc1ccc2c(c1)CCC2)c1cccc(S(=O)(=O)Nc2ccccc2Cl)c1,inhibition,[1],-3.02% (inactive)
C=CCn1c(SCC(=O)NCc2ccccc2)nnc1-c1cc(Br)ccc1O,inhibition,[1],8.76% (inactive)
Cn1nnnc1SCC(=O)Nc1nc2ccccc2s1,inhibition,[1],0.23% (inactive)
C=CCn1c(SCC(=O)Nc2nc3ccccc3s2)nnc1-c1ccccc1O,inhibition,[1],47.3% (active)
CCOC(=O)CN/C=C(\C#N)c1ccc(F)cc1,inhibition,[1],-0.71% (inactive)
CCOc1c(Cl)cc(/C=N/O)cc1OC,inhibition,[1],11% (inactive)
CCOc1cc(/C=C(/C#N)c2ccc(Cl)cc2)cc(Cl)c1OCC(=O)O,inhibition,[1],51.7% (active)
CCn1c(/C=C/c2ccc([N+](=O)[O-])o2)nc2ccccc2c1=O,inhibition,[1],-31.9% (inactive)
S=c1[nH]nc(/C=C/c2ccccc2)o1,inhibition,[1],-0.67% (inactive)
O=c1oc(/C=C/c2ccccc2)nc2ccccc12,inhibition,[1],44.9% (active)
CC(C)(C)NC(=O)c1cccc(NC(=O)Cc2ccc(Br)cc2)c1,inhibition,[1],17.2% (inactive)
Cc1ccccc1NC(=S)N(CCCN1CCOCC1)Cc1cccs1,inhibition,[1],7.45% (inactive)
CCCc1cc(=O)[nH]c(SCc2ccc(C#N)cc2)n1,inhibition,[1],42% (active)
CCCc1cc(=O)[nH]c(SCC(=O)OCc2ccccc2)n1,inhibition,[1],0.37% (inactive)
CCCc1cc(=O)[nH]c(SCc2cc(=O)oc3c(C)c(C)ccc23)n1,inhibition,[1],5.14% (inactive)
CN1CCN(S(=O)(=O)c2cccc(C(=O)O)c2)CC1,inhibition,[1],-0.22% (inactive)
CC(=O)n1cc([C@@H]2C=C(C(=O)N3CCN(Cc4ccc5c(c4)OCO5)CC3)O[C@H](OCc3ccc(CO)cc3)C2)c2ccccc21,inhibition,[1],-8.36% (inactive)
COc1ccc(C)cc1NC(=O)c1ccc(-c2ccc(C(C)=O)cc2)o1,inhibition,[1],-5.64% (inactive)
Cc1cccc(CSc2nnc(NC(=O)CSc3nnc(C)s3)s2)c1,inhibition,[1],31.4% (active)
Cc1nnc(SCC(=O)NCc2ccccc2)s1,inhibition,[2],-3.33% (inactive)
same,inhibition,[3],3.33%
Cc1cccc(NC(=O)CSc2nnc(NC(=O)CN3CCOCC3)s2)c1,inhibition,[1],4.51% (inactive)
Cc1cc(C)c2nc(SCC(=O)N(C)C3CCS(=O)(=O)C3)cc(C)c2c1 (stereo not given),inhibition,[1],-6.1% (inactive)
O=c1[nH]c(CN2CCOCC2)nc2scc(-c3ccccc3)c12,inhibition,[1],5.07% (inactive)
CN(C)c1ccc(C(CC(=O)O)C(=O)O)cc1 (stereo not given),inhibition,[1],2.46% (inactive)
O=c1c2c(ncn1Cc1ccccc1)nc1n2CCC1,inhibition,[1],-1.22% (inactive)
Cc1ccc(N(CCC(=O)O)S(=O)(=O)c2cccc(C(F)(F)F)c2)cc1,inhibition,[1],5.45% (inactive)
O=C(Nc1ccn(Cc2ccccc2)n1)c1n[nH]c([N+](=O)[O-])c1Cl,inhibition,[1],50.2% (active)
CCCCSc1[nH]c(=O)c(C(=O)OCC)cc1C#N,inhibition,[1],39.8% (active)
O=C(O)/C=C/c1cn(Cc2ccccc2)nc1-c1cccs1,inhibition,[1],9.79% (inactive)
O=C(c1ccncc1)N1CCN(c2ccc3ccccc3n2)CC1,inhibition,[1],5.37% (inactive)
Cc1ccc(C(=O)N/C(=C\c2ccco2)C(=O)N2CCSCC2)cc1C,inhibition,[1],4.17% (inactive)
CCOc1ncccc1C(=O)N(C)CC(=O)Nc1ccc(F)cc1,inhibition,[1],-2.52% (inactive)
CCCn1c(N)c(C(=O)CSc2nnc(-c3cccnc3)n2-c2ccc(C)cc2C)c(=O)[nH]c1=O,inhibition,[1],6.05% (inactive)
CCn1c(COc2c(C)cccc2C)nnc1SCc1nc2ccccc2c(=O)[nH]1,inhibition,[1],0.34% (inactive)
Cc1cc(C)c(NC(=O)c2oc3ccccc3c2COc2ccccc2)c(C)c1,inhibition,[1],32.5% (active)
COc1cccc(CNn2cn[nH]c2=S)c1OCc1ccccc1,inhibition,[1],-1.17% (inactive)
Cc1ccc(-c2cc(C(F)(F)F)n3ncc(C(=O)N4CCCCC4c4cccnc4)c3n2)cc1 (stereo not given),inhibition,[1],-9.25% (inactive)
CC(=O)c1sc(NC(=O)c2ccc(C)cc2)nc1C,inhibition,[1],-4.42% (inactive)
N#Cc1ccc(C(=O)Nc2nc(-c3cccs3)c(C(=O)C(F)(F)F)s2)cc1,inhibition,[1],2.83% (inactive)
CN(C)NC(=O)C(NC(=O)c1ccc(N)cc1)C12CC3CC(CC(C3)C1)C2 (stereo not given),inhibition,[1],5.7% (inactive)
Cc1cc(C(=O)NNC(=O)CCC2CCCCC2)c(C)o1,inhibition,[1],-2.2% (inactive)
CCCCCOc1ccc(CSC2=NCCN2)cc1[N+](=O)[O-],inhibition,[1],-7.5% (inactive)
CCOC(=O)C1=C(C)NC(=S)NC1c1cccs1 (stereo not given),inhibition,[1],-5% (inactive)
COc1ccc(CCNC(=O)/C(C#N)=C2\N=C(NC(=O)c3cccs3)c3ccccc32)cc1,inhibition,[1],1.79% (inactive)
CCOC(=O)c1sc(=S)n(-c2cccc(OC)c2)c1N,inhibition,[1],0.93% (inactive)
C/C(=N\N=C(N)N)c1ccc(Cl)cc1,inhibition,[1],-24.2% (inactive)
CCc1ccc(/C=C2\SC(N3CCOCC3)=NC2=O)cc1,inhibition,[1],-6.68% (inactive)
O=C(CSc1ncn[nH]1)NCc1ccc2c(c1)OCO2,inhibition,[1],2.87% (inactive)
O=C(Nc1ccn(Cc2ccc(F)cc2)n1)c1ccncc1,inhibition,[1],3.28% (inactive)
COCCn1c(C)cc(C(=O)CSc2nc3ccccc3c(=O)n2C(C)COC)c1C (stereo not given),inhibition,[1],8.78% (inactive)
CCCc1nc(NCc2ccc3c(c2)OCO3)c2nnn(Cc3ccccc3Cl)c2n1,inhibition,[1],-16.2% (inactive)
COc1ccccc1N1CCN(C(=O)c2cc(-c3ccc(Cl)c(Cl)c3)on2)CC1,inhibition,[1],2.74% (inactive)
COc1cc(OC)cc(C(=O)OCC(=O)Nc2sccc2C(N)=O)c1,inhibition,[1],4.53% (inactive)
CN(CC(=O)Nc1ccc(S(=O)(=O)N2CCCC2)cc1)Cc1ccc(Cl)c(Cl)c1,inhibition,[1],-4.82% (inactive)
COc1ccc2c(c1)CCC/C2=N\OC(=O)c1ccccc1F,inhibition,[1],-1.6% (inactive)
CNCC(O)CN1CCN(c2ccccc2OC)CC1 (stereo not given),inhibition,[1],3.01% (inactive)
CCSc1nnc(NC(=O)c2ccc(C)cc2)s1,inhibition,[1],33.2% (active)
COc1ccc(/C=N/NC(=O)C(C)N(c2ccc(OC)cc2)S(C)(=O)=O)cc1 (stereo not given),inhibition,[1],-1.77% (inactive)
O=C(Nc1ccn(Cc2ccccc2)n1)c1cccc(F)c1,inhibition,[1],-18.6% (inactive)
O=C(c1ccc2ccccc2n1)N1CCN(c2ccccc2Cl)CC1,inhibition,[1],36% (active)
O=C(CN1CCN(S(=O)(=O)/C=C/c2ccccc2)CC1)Nc1ccc(N2CCOCC2)cc1,inhibition,[1],-11% (inactive)
CSc1ccccc1NC(=O)CN(C)CC(=O)Nc1ccc(Cl)cc1[N+](=O)[O-],inhibition,[1],9.71% (inactive)
COc1ccccc1N1CCN(C(=O)c2ccc(Cl)c(S(=O)(=O)N3CCCC3)c2)CC1,inhibition,[1],4.9% (inactive)
Cc1nc(Nc2ccc3c(c2)OCCO3)c2nnn(Cc3ccccc3Cl)c2n1,inhibition,[1],51.5% (active)
COCc1c(C(=O)OCc2c(C)noc2C)oc2ccccc12,inhibition,[1],3.37% (inactive)
CCN(C(=O)COC(=O)c1cc(S(=O)(=O)N2CCc3ccccc32)ccc1OC)C1CCS(=O)(=O)C1 (stereo not given),inhibition,[1],7.54% (inactive)
CCn1c(CSCc2c(Cl)cccc2Cl)n[nH]c1=S,inhibition,[1],10.9% (inactive)
Cc1c(Cl)cccc1NC(=S)NCc1ccc2c(c1)OCO2,inhibition,[1],-9.04% (inactive)
O=C(COC(=O)C12CC3CC(CC(O)(C3)C1)C2)NC12CC3CC(CC(C3)C1)C2,inhibition,[1],5.43% (inactive)
CCOC(=O)N1CCN(C(=O)Cn2cnc3ccccc3c2=O)CC1,inhibition,[1],4.88% (inactive)
COc1ccccc1N1CCN(CCCCOc2ccc(F)cc2)CC1,inhibition,[1],13.4% (inactive)
COc1ccccc1C(=O)Nn1c(-c2cccs2)nc2ccccc2c1=O,inhibition,[1],-3.21% (inactive)
O=C(COc1ccccc1Cl)Nc1ccc(C(=O)c2ccc(C(=O)O)cc2)cc1,inhibition,[1],1.44% (inactive)
CCN(CC)CCNC(=O)c1ccc(NC(=O)c2c(F)cccc2Cl)cc1,inhibition,[1],-4.69% (inactive)
NC(=O)CC[C@@H]1NC(=O)[C@@H]2CCCN2C(=O)c2cc([N+](=O)[O-])cc(F)c2NCCC[C@@H](C(N)=O)NC1=O,inhibition,[1],8.77% (inactive)
CCNC(=S)N1CCN(c2ncccn2)CC1,inhibition,[1],-0.7% (inactive)
COc1cccc(-n2c(SCC(=O)c3c[nH]c4ccccc34)nc3ccccc3c2=O)c1,inhibition,[1],5.13% (inactive)
CCOC(=O)C(=Cc1ccccc1OC)C(=O)OCC,inhibition,[1],1.92% (inactive)
O=c1nc(N/N=C/c2ccco2)cn[nH]1,inhibition,[1],-4.7% (inactive)
Cc1cc(=O)[nH]c(SCC(N)=O)c1C#N,inhibition,[1],4.32% (inactive)
COc1cc(NC(=O)COc2ccccc2Cl)ccc1NC(=O)C(C)C,inhibition,[1],-3.4% (inactive)
